From PubChem BioAssay
GBA activity up: increases beta-glucosidase activity in Gaucher fibroblasts; activation, % at 10 µM; P04062; actives 0.44% (n = 30,000); L444P Gaucher fibroblasts, 4-MU-glucoside fluorescence, 3 days; in the data active = activation above about 65%;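 also: 0% = vehicle wells and 100% = positive control wells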
* hit, by the source's call. Shown is part of a subset that was picked to be rich in hits.

SMILES | GBA activity up
C=CCNC(=O)CCCOc1cc(C)ccc1C | 68.2*
Cn1c(Sc2nc3ccccc3n2C)nc2ccccc21 | -19.8
c1ccc2c(c1)ncn2CCn1cnc2ccccc21 | -21.1
N#C/C(=C\c1ccc[nH]1)S(=O)(=O)c1ccccc1 | -6.3
COC(=O)c1cccc(S(=O)(=O)N2CCN(c3nc4ccccc4s3)CC2)c1 | -20.2
CCN1CCCC1CNC(=O)c1ccc(CS(=O)(=O)c2ccccc2C)o1 (stereo not given) | -26.4
Cc1ccc(C)c(OCC(=O)Nc2nonc2NC(=O)COc2cc(C)ccc2C)c1 | -28.2
CCNC(=O)c1cc2c(=O)n3cccc(C)c3nc2n1C | -17.6
Cc1ccc(C)c(N(C)S(=O)(=O)c2cccc3nsnc23)c1 | 77.2*
O=C(O)c1ccc2c(c1)C(c1ccccc1)OC2=O (stereo not given) | 78.3*
COC(=O)n1c(SC)nc2ccccc21 | -10.4
CCCCN(C)C(=O)CCCCn1c(=O)[nH]c2cc(OCC)c(OCC)cc2c1=O | 68.5*
CC(C)c1ccc(S(=O)(=O)N2CCN(C(=O)c3cccc(F)c3)CC2)cc1 | 8.9
Cc1ccc2c3c(c(SCC(=O)Nc4nonc4C)nc2c1)CCCC3 | 14.3
CC(C)CCNC(=O)CN(C)S(=O)(=O)c1cccc2nsnc12 | 0.3
CCOc1ccc2nc3c(cc2c1)CN(CCCO)C(=NCCOC)S3 | 6.0
CS(=O)(=O)Nc1ccccc1C(=O)c1ccccc1 | -32.9
N/C(=N/O)c1nc(N2CCCCC2)nc(N2CCCCC2)n1 | 88.9*
COCc1nnc(NC(=O)c2ccc(S(=O)(=O)N(C)C3CCCCC3)cc2)o1 | 78.8*
COC(=O)CSc1nnc(-c2ccco2)n1Cc1ccco1 | -2.5
O=C(Cn1c(CN2CCCCC2)nc2ccccc2c1=O)NCc1ccco1 | -4.9
OC(COCC1CC=CCC1)Cn1cnc2ccccc21 (stereo not given) | 151.3*
Cc1cc(CN2C(=O)c3ccccc3C2=O)cc(N2CCOCC2)c1 | 1.3
COc1c(S(=O)(=O)n2nc(C)cc2C)ccc(Cl)c1Cl | -11.1
O=C(CCN1C(=O)c2ccccc2C1=O)N1CCC(c2ccccc2)C1 (stereo not given) | -1.6
SMILES | GBA activity up
CC(=O)n1c2ccccc2c2c1c1ccccc1n2C | 6.9
Cc1c(-c2ccccc2)sc(N)c1C(=O)N1CCOCC1 | -6.5
CCc1c(C)nc(/N=C(/NC(=O)c2ccccc2)Nc2ccccc2OC)[nH]c1=O | -26.7
C=C(C)c1cccc(C(C)(C)NC(=O)NCCCn2ccnc2)c1 | -15.8
O=C(CCn1c(=O)oc2ccccc21)NCc1cccs1 | -28.1
Cc1ccccc1CS(=O)(=O)Cc1ccc(C(=O)NCCCN2CCOCC2)o1 | 23.1
COc1ccc(-c2cc(C(F)(F)F)nc(NCc3ccco3)n2)cc1OC | -36.3
CCOc1cc2[nH]c(=O)n(CC3CCC(C(=O)NC4CCCCC4)CC3)c(=O)c2cc1OCC (stereo not given) | 5.5
CCOC(=O)COc1ccc2c(c1)c(C(=O)OCC)c(C)n2CC | 1.9
O=C1CN(Cc2ccccc2)C(=NCc2ccco2)S1 | 23.1
N#Cc1c2n(c3c(=O)n(Cc4ccccc4Cl)cnc13)CCCCC2 | 68.0*
Cn1cc(S(=O)(=O)Cc2ccc(F)cc2)c2ccccc21 | -13.4
OCc1nn2c(c1Br)NC(c1ccccc1)CC2C(F)(F)F (stereo not given) | -1.2
